This is an account of results in ChEMBL document CHEMBL2218924, “A broad activity screen in support of a chemogenomic map for kinase signalling research and drug discovery” (Biochem J, 2013).

Assay [1] has as its target Calcium/calmodulin-dependent protein kinase type 1 (Homo sapiens) (UniProt Q14012). The note with it: at 1 µM.
For assay [2] the target is unchanged. The note with it: at 10 µM.
Assay [3] has as its target Calcium/calmodulin-dependent protein kinase type II subunit beta (Homo sapiens) (UniProt Q13554). The note with it: at 1 µM.
For assay [4] the target is unchanged. The note with it: at 10 µM.
The target in assay [5] is Calcium/calmodulin-dependent protein kinase type II subunit gamma (Homo sapiens) (UniProt Q13555). The note with it: at 1 µM.
Chain of Calcium/calmodulin-dependent protein kinase type II subunit gamma (Homo sapiens) (Q13555 whole entry): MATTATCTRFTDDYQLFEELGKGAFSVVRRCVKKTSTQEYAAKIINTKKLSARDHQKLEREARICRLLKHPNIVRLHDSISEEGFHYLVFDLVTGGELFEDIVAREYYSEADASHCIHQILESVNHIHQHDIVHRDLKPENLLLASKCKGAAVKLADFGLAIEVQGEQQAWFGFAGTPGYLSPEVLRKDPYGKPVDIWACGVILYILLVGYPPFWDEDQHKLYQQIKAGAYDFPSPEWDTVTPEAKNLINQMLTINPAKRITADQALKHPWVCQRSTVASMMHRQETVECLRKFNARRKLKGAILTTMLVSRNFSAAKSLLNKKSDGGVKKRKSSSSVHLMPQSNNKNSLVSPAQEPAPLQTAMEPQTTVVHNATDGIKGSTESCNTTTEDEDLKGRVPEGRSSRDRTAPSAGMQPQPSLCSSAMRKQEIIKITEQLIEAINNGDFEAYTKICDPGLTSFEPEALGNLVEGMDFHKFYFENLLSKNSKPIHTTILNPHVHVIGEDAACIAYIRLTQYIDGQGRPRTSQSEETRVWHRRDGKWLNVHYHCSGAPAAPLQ
Assay [6] has the same target. The note with it: at 10 µM.
Assay [7] has as its target Calcium/calmodulin-dependent protein kinase type II subunit delta (Homo sapiens) (UniProt Q13557). The note with it: at 1 µM.
The target is the same in assay [8]. The note with it: at 10 µM.
Assay [9] addresses T1, Calcium/calmodulin-dependent protein kinase type IV (Homo sapiens) (UniProt Q16566).
T1 sequence (whole entry): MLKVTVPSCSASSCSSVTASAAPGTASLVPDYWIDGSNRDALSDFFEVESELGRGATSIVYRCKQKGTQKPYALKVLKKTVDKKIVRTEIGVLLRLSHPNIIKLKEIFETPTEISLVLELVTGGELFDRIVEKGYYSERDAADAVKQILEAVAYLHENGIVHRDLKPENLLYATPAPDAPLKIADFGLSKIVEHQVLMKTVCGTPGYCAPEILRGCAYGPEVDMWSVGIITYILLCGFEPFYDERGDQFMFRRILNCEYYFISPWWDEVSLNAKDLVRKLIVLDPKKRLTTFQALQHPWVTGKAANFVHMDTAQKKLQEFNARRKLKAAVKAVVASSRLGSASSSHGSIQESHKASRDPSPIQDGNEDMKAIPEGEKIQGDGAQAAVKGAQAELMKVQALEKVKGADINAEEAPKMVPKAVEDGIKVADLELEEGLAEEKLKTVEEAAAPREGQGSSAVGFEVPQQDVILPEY
The note with it: at 1 µM.

Assay [10] addresses T1, Calcium/calmodulin-dependent protein kinase type IV (Homo sapiens). The note with it: at 10 µM.
Assay [11] deals with Death-associated protein kinase 1 (Homo sapiens) (UniProt P53355). The note with it: at 10 µM.
Chain of Death-associated protein kinase 1 (Homo sapiens) (P53355 whole entry, looked up): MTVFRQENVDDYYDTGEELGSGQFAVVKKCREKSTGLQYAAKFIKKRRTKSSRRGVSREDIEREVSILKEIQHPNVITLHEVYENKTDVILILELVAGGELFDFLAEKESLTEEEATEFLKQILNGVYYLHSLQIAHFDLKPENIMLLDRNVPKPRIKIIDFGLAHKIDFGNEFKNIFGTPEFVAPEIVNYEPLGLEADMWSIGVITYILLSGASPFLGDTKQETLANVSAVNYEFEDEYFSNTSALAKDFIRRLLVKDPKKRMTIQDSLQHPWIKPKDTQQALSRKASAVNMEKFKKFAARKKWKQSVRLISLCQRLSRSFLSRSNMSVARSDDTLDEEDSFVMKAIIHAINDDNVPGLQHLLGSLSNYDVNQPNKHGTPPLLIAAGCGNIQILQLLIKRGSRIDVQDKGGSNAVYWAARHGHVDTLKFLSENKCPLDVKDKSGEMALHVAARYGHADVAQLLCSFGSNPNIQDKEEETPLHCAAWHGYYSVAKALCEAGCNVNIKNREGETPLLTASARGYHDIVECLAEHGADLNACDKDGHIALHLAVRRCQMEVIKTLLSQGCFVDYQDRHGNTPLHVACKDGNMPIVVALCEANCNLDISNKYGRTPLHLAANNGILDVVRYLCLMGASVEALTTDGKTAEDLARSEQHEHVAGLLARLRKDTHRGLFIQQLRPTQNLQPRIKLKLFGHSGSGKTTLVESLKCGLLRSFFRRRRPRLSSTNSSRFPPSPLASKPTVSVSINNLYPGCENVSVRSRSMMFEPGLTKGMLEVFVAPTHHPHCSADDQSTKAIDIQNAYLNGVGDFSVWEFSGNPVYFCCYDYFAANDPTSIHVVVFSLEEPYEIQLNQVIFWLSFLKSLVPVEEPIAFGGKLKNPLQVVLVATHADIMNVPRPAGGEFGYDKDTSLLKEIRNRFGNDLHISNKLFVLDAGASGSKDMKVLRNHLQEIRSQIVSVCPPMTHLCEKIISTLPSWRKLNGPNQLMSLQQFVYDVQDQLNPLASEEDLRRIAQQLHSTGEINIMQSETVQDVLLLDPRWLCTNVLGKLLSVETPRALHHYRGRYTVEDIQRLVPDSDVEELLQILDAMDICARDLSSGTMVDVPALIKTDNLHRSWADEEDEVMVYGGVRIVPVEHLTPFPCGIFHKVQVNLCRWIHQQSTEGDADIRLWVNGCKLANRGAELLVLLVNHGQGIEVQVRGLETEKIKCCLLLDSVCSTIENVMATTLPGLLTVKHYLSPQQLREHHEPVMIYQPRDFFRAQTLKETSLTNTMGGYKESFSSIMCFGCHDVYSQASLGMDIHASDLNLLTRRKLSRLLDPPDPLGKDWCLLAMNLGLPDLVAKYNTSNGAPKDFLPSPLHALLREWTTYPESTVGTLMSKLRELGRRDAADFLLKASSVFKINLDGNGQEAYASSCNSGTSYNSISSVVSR
In assay [12] the target is Death-associated protein kinase 2 (Homo sapiens) (UniProt Q9UIK4). The note with it: at 1 µM.
Chain of Death-associated protein kinase 2 (Homo sapiens) (Q9UIK4 whole entry, looked up): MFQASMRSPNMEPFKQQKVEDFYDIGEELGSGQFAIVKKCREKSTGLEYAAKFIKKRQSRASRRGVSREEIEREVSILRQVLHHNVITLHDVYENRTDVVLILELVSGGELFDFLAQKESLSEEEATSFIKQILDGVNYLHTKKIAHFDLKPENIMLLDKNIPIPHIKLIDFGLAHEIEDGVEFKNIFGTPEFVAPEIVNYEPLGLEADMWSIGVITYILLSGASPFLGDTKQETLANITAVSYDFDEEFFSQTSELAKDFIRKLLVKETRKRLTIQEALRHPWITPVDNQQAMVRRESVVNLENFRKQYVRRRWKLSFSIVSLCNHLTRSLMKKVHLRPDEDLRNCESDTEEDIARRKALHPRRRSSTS
Assay [13] shares this target. The note with it: at 10 µM.
Assay [14] addresses T2, Serine/threonine-protein kinase DCLK2 (Homo sapiens) (UniProt Q8N568).
T2 sequence (whole entry): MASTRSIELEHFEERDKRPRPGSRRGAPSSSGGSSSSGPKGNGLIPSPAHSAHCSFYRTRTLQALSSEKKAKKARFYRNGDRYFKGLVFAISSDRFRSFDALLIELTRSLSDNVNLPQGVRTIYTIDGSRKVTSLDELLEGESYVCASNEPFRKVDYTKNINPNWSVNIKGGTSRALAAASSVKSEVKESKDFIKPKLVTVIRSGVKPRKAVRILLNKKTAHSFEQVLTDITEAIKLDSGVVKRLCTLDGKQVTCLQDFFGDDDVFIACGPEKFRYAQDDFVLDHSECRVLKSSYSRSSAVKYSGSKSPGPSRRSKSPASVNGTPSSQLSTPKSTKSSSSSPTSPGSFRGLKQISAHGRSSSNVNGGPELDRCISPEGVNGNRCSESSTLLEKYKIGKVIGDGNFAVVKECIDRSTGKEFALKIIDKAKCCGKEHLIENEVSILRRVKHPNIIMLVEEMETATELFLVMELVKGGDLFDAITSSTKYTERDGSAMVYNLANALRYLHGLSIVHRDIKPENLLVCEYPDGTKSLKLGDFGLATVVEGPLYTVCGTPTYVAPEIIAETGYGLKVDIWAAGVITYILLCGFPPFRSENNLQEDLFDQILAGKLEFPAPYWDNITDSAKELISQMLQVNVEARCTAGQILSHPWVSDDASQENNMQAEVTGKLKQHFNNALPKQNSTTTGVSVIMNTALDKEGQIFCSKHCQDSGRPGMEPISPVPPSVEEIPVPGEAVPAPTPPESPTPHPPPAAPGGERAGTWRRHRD
The note with it: at 1 µM.

The target in assay [15] is T2, Serine/threonine-protein kinase DCLK2 (Homo sapiens). The note with it: at 10 µM.
Assay [16] addresses T3, Discoidin domain-containing receptor 2 (Homo sapiens) (UniProt Q16832).
T3 sequence (whole entry): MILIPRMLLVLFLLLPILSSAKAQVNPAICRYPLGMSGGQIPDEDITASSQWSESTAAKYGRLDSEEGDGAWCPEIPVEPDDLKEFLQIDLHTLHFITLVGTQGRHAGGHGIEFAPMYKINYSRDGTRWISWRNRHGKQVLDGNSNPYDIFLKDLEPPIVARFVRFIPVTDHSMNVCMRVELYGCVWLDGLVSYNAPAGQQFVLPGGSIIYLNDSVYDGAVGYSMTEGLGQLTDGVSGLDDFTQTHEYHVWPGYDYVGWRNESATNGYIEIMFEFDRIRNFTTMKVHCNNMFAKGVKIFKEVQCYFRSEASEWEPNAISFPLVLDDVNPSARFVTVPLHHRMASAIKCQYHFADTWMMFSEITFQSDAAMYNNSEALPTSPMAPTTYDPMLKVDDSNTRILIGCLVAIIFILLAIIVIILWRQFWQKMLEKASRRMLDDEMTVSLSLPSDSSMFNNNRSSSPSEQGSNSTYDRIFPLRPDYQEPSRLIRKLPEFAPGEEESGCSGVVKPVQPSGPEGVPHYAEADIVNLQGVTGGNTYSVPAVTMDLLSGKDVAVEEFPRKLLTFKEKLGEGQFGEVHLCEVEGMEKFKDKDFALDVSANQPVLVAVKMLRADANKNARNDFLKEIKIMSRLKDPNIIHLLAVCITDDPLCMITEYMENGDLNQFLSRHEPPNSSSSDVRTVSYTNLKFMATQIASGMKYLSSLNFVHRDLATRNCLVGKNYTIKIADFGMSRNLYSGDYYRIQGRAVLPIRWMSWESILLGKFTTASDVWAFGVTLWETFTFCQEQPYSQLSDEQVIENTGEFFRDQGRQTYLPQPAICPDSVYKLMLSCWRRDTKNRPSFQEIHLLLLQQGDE
The note with it: at 1 µM.

Assay [17] deals with T3, Discoidin domain-containing receptor 2 (Homo sapiens). The note with it: at 10 µM.
The target of assay [18] is T4, Myotonin-protein kinase (Homo sapiens) (UniProt Q09013).
T4 sequence (whole entry): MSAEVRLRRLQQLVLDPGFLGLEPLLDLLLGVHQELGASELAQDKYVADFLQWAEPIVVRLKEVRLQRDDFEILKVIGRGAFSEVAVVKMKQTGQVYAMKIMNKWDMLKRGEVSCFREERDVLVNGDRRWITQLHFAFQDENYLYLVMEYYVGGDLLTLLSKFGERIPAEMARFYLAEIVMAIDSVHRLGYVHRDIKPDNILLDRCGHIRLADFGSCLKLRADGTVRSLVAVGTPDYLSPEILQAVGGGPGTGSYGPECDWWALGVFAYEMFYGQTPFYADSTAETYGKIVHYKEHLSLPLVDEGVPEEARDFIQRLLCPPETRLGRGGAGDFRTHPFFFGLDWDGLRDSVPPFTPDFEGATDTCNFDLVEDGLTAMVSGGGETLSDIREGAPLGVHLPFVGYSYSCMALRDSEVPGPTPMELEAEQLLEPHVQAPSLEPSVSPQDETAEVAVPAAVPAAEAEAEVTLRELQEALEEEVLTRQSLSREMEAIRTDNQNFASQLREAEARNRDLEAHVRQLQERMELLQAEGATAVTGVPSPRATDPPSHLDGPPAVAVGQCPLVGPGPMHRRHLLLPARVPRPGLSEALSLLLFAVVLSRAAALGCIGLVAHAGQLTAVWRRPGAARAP
The note with it: at 1 µM.

Assay [19] addresses T4, Myotonin-protein kinase (Homo sapiens). The note with it: at 10 µM.
For assay [20], the target named is T5, Serine/threonine-protein kinase 17A (Homo sapiens) (UniProt Q9UEE5).
T5 sequence (whole entry): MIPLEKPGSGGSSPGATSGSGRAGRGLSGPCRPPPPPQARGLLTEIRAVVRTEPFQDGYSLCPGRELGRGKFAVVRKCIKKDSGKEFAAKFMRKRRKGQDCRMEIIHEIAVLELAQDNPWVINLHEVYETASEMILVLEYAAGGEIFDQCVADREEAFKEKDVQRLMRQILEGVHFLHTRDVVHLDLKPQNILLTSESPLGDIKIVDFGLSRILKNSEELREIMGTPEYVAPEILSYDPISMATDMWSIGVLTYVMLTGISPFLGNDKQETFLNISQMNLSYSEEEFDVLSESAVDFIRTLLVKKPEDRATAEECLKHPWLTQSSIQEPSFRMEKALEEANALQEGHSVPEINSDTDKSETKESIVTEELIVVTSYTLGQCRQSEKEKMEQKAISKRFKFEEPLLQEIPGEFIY
The note with it: at 1 µM.

Chain of Calcium/calmodulin-dependent protein kinase type II subunit delta (Homo sapiens) (Q13557 whole entry): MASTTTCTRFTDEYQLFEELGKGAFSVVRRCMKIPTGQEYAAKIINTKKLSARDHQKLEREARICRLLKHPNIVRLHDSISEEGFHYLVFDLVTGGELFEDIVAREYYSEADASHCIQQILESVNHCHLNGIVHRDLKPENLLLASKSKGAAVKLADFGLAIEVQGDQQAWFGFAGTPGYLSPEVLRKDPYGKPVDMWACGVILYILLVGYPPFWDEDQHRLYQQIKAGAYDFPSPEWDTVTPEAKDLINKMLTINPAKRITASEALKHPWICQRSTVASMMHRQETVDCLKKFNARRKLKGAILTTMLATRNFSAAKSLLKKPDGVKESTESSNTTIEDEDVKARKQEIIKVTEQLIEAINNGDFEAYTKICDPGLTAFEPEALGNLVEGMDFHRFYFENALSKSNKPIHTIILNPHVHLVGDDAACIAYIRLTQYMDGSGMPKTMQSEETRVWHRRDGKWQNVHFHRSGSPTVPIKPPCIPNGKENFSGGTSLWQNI
Chain of Calcium/calmodulin-dependent protein kinase type 1 (Homo sapiens) (Q14012 whole entry, looked up): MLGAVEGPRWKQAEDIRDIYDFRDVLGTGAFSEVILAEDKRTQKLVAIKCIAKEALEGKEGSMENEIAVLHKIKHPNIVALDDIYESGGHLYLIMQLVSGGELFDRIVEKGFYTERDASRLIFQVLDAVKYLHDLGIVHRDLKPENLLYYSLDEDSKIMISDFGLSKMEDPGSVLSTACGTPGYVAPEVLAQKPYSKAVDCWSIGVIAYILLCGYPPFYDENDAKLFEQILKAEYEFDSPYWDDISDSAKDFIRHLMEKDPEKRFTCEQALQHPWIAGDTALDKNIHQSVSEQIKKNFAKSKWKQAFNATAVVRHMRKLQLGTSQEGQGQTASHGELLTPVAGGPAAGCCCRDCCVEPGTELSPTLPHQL
Chain of Calcium/calmodulin-dependent protein kinase type II subunit beta (Homo sapiens) (Q13554 whole entry): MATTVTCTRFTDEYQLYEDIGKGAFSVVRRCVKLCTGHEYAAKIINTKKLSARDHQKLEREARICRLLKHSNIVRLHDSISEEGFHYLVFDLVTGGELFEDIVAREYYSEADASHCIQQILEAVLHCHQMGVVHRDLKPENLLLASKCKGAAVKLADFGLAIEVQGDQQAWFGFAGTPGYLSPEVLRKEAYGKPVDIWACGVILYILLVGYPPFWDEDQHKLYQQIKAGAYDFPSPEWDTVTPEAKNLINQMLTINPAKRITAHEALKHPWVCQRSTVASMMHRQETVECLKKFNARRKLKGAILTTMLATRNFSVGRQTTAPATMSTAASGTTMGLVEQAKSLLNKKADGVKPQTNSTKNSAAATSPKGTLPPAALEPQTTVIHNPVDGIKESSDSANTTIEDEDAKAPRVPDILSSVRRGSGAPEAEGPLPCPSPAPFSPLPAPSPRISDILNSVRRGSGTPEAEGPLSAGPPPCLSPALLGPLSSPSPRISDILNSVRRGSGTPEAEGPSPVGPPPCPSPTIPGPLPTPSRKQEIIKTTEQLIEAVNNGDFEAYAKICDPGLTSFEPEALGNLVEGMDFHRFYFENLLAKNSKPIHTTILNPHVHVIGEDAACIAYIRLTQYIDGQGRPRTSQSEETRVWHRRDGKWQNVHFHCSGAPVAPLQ

Consider `COc1cc2ncnc(N3CCN(C(=O)Nc4ccc(Oc5ccccc5)cc4)CC3)c2cc1OC`, for which the residual activity in [1] came to 104%; in [2] it was 97%; in assay [3], 80%; in assay [4], 89%; in assay [5], 111%; in [6], 100%. Moreover, the residual activity in [7] amounted to 104%; in [8], 93%; in assay [9] it was 122%; in assay [10] it was 97%; in assay [11], 102%; in assay [12], 93%. In addition, the residual activity in [13] came out at 112%; in [14], 98%; in assay [15], 242%; in assay [16], 106%; in [17], 117%; in assay [18], 115%. Further, the residual activity turned out to be 142% in [19] and 120% in assay [20].

Turning to `CC(C)n1cnc2c(NCc3ccccc3)nc(NCCCO)nc21`, the residual activity in [1] came to 80%; in assay [2] it was 68%; in [3], 84%; in [4], 66%; in assay [5], 94%; in assay [6], 59%. Further, the residual activity in [7] was determined as 86%; in assay [8], 58%; in assay [9] it was 112%; in [10] it was 90%; in [11], 82%; in assay [12] it was 101%. In addition, the residual activity in assay [13] is 92%; in [14], 100%; in [15] it was 102%; in [16], 87%; in [17], 91%; in assay [18] it was 94%. Also, the residual activity came to 87% in assay [19] and 107% in assay [20].

In the case of `Cc1nc2cc3nc(-c4cccs4)cnc3cc2n1C`, the residual activity in assay [1] worked out at 109%; in [2], 107%; in [3], 100%; in [4] it was 93%; in assay [5], 103%; in assay [6] it was 84%. For the same molecule, the residual activity in [7] is 106%; in assay [8] it was 85%; in assay [9] it was 129%; in assay [10] it was 101%; in assay [11] it was 86%; in assay [12] it was 105%. In addition, the residual activity is 108% in [13]; 115% in assay [14]; 108% in assay [15]; 111% in [16]; 93% in assay [17]; 113% in assay [18]. For the same molecule, the residual activity in assay [19] is 117%; in assay [20] it was 64%.

For `O=C(O)c1ccc2c3c1cccc3c(=O)n1c3ccccc3nc21`, the residual activity in assay [1] came out at 108%; in assay [2], 117%; in [3], 88%; in assay [4], 51%; in [5], 88%; in assay [6], 31%. Also, the residual activity in assay [7] was determined as 80%; in assay [8], 31%; in [9], 94%; in assay [10] it was 21%; in assay [11], 47%; in assay [12] it was 31%. Also, the residual activity in assay [13] came out at 1%; in assay [14], 117%; in [15] it was 68%; in assay [16] it was 99%; in assay [17], 101%; in assay [18], 92%. Moreover, the figures for the residual activity in [19] and in assay [20] were 83% and 42%, respectively.

As to `O=C1NC(=O)/C(=C/c2ccc3c(c2)OC(F)(F)O3)S1`, the residual activity is 86% in [1]; 83% in assay [2]; 94% in assay [3]; 71% in [4]; 102% in assay [5]; 86% in assay [6]. The residual activity in assay [7] amounted to 106%; in assay [8], 82%; in assay [9], 99%; in assay [10], 72%; in assay [11], 81%; in assay [12] it was 95%. Besides, the residual activity worked out at 96% in assay [13]; 110% in [14]; 66% in assay [15]; 130% in [16]; 105% in assay [17]; 104% in [18]. In addition, the residual activity in assay [19] stood at 104%; in assay [20], 118%.

`Oc1ccc(Nc2nc(-c3ccc(Cl)cc3)cs2)cc1`: the residual activity came to 94% in [1]; 53% in assay [2]; 98% in assay [3]; 92% in [4]; 98% in [5]; 89% in assay [6]. Moreover, the residual activity in [7] came out at 102%; in assay [8], 98%; in assay [9], 102%; in assay [10], 114%; in [11] it was 107%; in [12], 101%. Moreover, the residual activity in assay [13] worked out at 107%; in assay [14] it was 123%; in assay [15] it was 179%; in [16] it was 97%; in assay [17], 104%; in [18], 100%. In addition, the figures for the residual activity in [19] and in assay [20] were 98% and 119%, respectively.

For the molecule `COc1cc2ncnc(Nc3ccc(Oc4ccccc4)cc3)c2cc1OC`, the residual activity in [1] amounted to 102%; in [2], 76%; in assay [3], 88%; in assay [4] it was 84%; in assay [5] it was 102%; in assay [6], 102%. The residual activity amounted to 105% in assay [7]; 111% in assay [8]; 103% in assay [9]; 104% in assay [10]; 106% in assay [11]; 99% in assay [12]. The residual activity in [13] was found to be 118%; in assay [14], 82%; in [15], 252%; in assay [16], 113%; in assay [17] it was 103%; in assay [18] it was 98%. Further, the residual activity in assay [19] was found to be 139%; in assay [20] it was 81%.

As usually defined, the residual activity is the signal under treatment as a percentage of the control signal.
